Reference: PubChem BioAssay (EPA / NIEHS)
Where a structure was tested more than once in an assay, its records may differ in their call. Active and inactive are the calls of the source. How the source made its calls: active means hit-call score of the fitted dose curve at least 0.9, where 1 is the maximum; inactive means score below 0.9.

Legend:
[1] = ATG_M_61_CIS: Attagene CIS-FACTORIAL HepG2 Assay for M61 Transcription Factor (Internal Marker) (AID 2282937); conditions: HepG2 Attagene CIS-FACTORIAL M61 internal marker reporter; actives raise or lower the signal
Procedure, shortened: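 Readout is reporter mRNA by RT-PCR, fluorescent primer extension and capillary electrophoresis, with gain or loss fitted relative to DMSO. Transfected HepG2 cells carrying endogenous-TF-driven cis reporters were exposed to chemicals for 24 hours.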

[2] = ATG_EGR_CIS: Attagene CIS-FACTORIAL HepG2 Assay for human Early Growth Response 1 (EGR1) (AID 2282938); conditions: HepG2 Attagene CIS-FACTORIAL EGR reporter mRNA; actives raise or lower the signal
Procedure, shortened: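 After 24 h compound exposure, RNA from reporter-transfected HepG2 cells was reverse-transcribed, PCR-amplified, fluorescently labelled and resolved by capillary electrophoresis. EGR1 reporter transcript changes, up or down, were fitted against DMSO, reflecting endogenous transcription-factor activity.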

[3] = ATG_M_19_CIS: Attagene CIS-FACTORIAL HepG2 Assay for M19 Transcription Factor (Internal Marker) (AID 2282939); conditions: HepG2 Attagene CIS-FACTORIAL M19 internal marker reporter; actives raise or lower the signal
Procedure, shortened: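 Signals come from fluorescence of labelled reporter-specific PCR fragments resolved by capillary electrophoresis, following 24 h treatment of HepG2 cells transfected with cis-promoter reporter units; activity was fitted in both directions relative to DMSO.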

[4] = ATG_ERE_CIS: Attagene CIS-FACTORIAL HepG2 Assay for Estrogen Response Element (ERE) (AID 2282940); conditions: HepG2 ERE cis-reporter, Attagene RNA transcript; actives raise or lower the signal
Procedure, shortened: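 Fluorescence of capillary-separated, FAM-labelled reporter cDNA fragments indicates reporter mRNA levels in HepG2 cells exposed to chemicals for 24 h. Transient transfection with cis-regulated units; data fitted in both directions against DMSO.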

[5] = ATG_Ets_CIS: Attagene CIS-FACTORIAL HepG2 Assay for human Erythroblast Transformation Specific (ETS) (AID 2282941); conditions: HepG2 ETS cis-reporter transcription, actives raise or lower the signal
Procedure, shortened: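 RT-PCR/capillary electrophoresis fluorescence read-out of reporter mRNA; HepG2 transient multi-reporter transfection; 24 h compound exposure; gain or loss of signal fitted bidirectionally relative to DMSO.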

[6] = biological target: Hepatocyte nuclear factor 3-beta (Homo sapiens) (UniProt Q9Y261); assay: ATG_FoxA2_CIS: Attagene CIS-FACTORIAL HepG2 Assay for human Forkhead box A2 (FOXA2) (AID 2282942); conditions: HepG2 cis-reporter transcription factor activity, 24 h; actives raise or lower the signal
Procedure, shortened: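 Endogenous transcription factor activity is captured via cis-element-driven reporter transcripts in transfected HepG2. Total RNA taken at 24 h post-dosing; labelled RT-PCR products resolved by capillary electrophoresis. Gain or loss fitted versus DMSO.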

[7] = ATG_FoxO_CIS: Attagene CIS-FACTORIAL HepG2 Assay for human Forkhead box O (FoxO) (AID 2282943); conditions: HepG2 Attagene cis-reporter, FoxO element, mRNA; actives raise or lower the signal
Procedure, shortened: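 HepG2 cells transiently transfected with cis-element-driven reporter units report endogenous FoxO activity. After 24 h chemical exposure, reporter mRNA quantified by RT-PCR, fluorescent labeling, HpaI digestion and capillary electrophoresis; bidirectional fit versus DMSO.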

[8] = ATG_GATA_CIS: Attagene CIS-FACTORIAL HepG2 Assay for human GATA Binding Protein (AID 2282944); conditions: HepG2 GATA cis-element reporter, Attagene multiplex mRNA; actives raise or lower the signal
Procedure, shortened: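 After transfecting HepG2 cells with multiple cis-regulated reporter units, chemicals are dosed for 24 h; isolated RNA undergoes RT-PCR and fluorescent labeling before capillary electrophoresis, with activity expressed against DMSO.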

[9] = ATG_GLI_CIS: Attagene CIS-FACTORIAL HepG2 Assay for human Zinc Finger Protein GLI1 (AID 2282945); conditions: HepG2, Attagene cis-factorial reporter mRNA, GLI element; actives raise or lower the signal
Procedure, shortened: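 Transiently transfected HepG2 cells report endogenous transcription factor activity via cis-element-driven reporter units. After 24 h compound exposure, reporter mRNA was measured by RT-PCR with capillary electrophoresis; bidirectional fitting against DMSO baseline.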

[10] = biological target: Bile acid receptor (Homo sapiens) (UniProt Q96RI1); assay: ATG_IR1_CIS: Attagene CIS-FACTORIAL HepG2 Assay for human Nuclear Receptor Subfamily 1 Group H Member 4 (NR1H4), IR1 submotif (AID 2282946); conditions: IR1 reporter transcription, actives raise or lower the signal
Procedure, shortened: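 Fluorescence of capillary-separated, HpaI-digested RT-PCR reporter products gave IR1-element mRNA induction in HepG2 cells 24 h after dosing. Endogenous transcription factors drove the cis-regulated reporters; activity was fitted bidirectionally against DMSO.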

Chain of Hepatocyte nuclear factor 3-beta (Homo sapiens) (Q9Y261 whole entry, looked up): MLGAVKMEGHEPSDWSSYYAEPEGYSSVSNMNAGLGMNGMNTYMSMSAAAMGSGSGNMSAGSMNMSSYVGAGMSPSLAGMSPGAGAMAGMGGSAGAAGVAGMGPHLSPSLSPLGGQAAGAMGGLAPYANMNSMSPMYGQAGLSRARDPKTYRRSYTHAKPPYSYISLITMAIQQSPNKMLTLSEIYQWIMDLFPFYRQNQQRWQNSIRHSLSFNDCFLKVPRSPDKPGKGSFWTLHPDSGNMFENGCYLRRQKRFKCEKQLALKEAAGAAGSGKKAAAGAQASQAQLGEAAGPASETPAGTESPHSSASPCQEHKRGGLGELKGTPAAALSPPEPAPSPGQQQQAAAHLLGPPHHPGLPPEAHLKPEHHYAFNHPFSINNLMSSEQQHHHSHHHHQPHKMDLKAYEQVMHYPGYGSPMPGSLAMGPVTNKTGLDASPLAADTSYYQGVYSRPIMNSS
Chain of Bile acid receptor (Homo sapiens) (Q96RI1 whole entry, looked up): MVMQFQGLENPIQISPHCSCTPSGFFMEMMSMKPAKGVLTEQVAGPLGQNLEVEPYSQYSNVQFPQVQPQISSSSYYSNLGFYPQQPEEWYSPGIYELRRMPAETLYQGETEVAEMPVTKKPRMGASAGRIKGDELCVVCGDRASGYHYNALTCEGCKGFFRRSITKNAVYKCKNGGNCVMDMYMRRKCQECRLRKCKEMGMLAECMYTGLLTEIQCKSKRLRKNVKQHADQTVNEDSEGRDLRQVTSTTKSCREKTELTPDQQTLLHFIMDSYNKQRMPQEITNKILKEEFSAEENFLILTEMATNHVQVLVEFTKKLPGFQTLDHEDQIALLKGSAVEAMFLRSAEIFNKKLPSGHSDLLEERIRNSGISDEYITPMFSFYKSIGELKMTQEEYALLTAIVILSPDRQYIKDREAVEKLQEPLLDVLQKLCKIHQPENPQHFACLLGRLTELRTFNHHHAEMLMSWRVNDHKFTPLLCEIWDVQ

Row | SMILES | outcome [1] | AC50 [2] | outcome [3] | AC50 [4] | outcome [5] | outcome [6] | outcome [7] | outcome [8] | AC50 [9] | outcome [10] | outcome [2] | outcome [4] | outcome [9] | AC50 [10] | AC50 [5]
1 | O=S1(=O)OCC2C(CO1)C1(Cl)C(Cl)=C(Cl)C2(Cl)C1(Cl)Cl (configuration not stated) | inactive | 179 µM (active) | inactive | 1.84 µM (active) | inactive | inactive | inactive | inactive | 186 µM (active) | inactive | – | – | – | – | –
2 | CSC(C)(C)C=NO | inactive | – | inactive | – | inactive | inactive | – | inactive | – | – | inactive | inactive | inactive | – | –
3 | OCC(F)(F)OC(F)(F)C(F)(F)OC(F)(F)C(F)(F)OC(F)(F)F | inactive | – | inactive | 5.62 µM (active) | inactive | inactive | inactive | – | – | inactive | inactive | inactive | inactive | – | –
4 | CNC(=O)Oc1ccc(N(C)C)c(C)c1 | inactive | – | inactive | – | inactive | inactive | inactive | inactive | – | inactive | inactive | inactive | inactive | – | –
5 | O=C(O)C(Cl)Cl | inactive | – | inactive | – | inactive | inactive | – | inactive | – | – | inactive | inactive | inactive | – | –
6 | CCCCc1ccc(O)cc1 | inactive | – | inactive | 7.43 µM (active) | inactive | inactive | inactive | – | – | inactive | inactive | – | inactive | – | –
7 | CCN(CC)C1CCCCC1 | inactive | – | inactive | – | inactive | inactive | – | inactive | – | inactive | inactive | inactive | inactive | – | –
8 | ClC(Cl)(Cl)c1ccccc1 | inactive | – | inactive | 45.1 µM (active) | inactive | inactive | inactive | inactive | – | inactive | inactive | – | inactive | – | –
9 | O=NN1CCCC1 | inactive | – | inactive | – | inactive | inactive | inactive | – | – | inactive | inactive | inactive | inactive | – | –
10 | NC(=O)C(F)(F)C(F)(F)F | inactive | – | inactive | – | inactive | inactive | inactive | inactive | – | inactive | inactive | inactive | inactive | – | –
11 | Nc1cc2c3c(c1)C(c1ccccc1)=N[C@@H](NC(=O)c1cccnc1)C(=O)N3CC2 | inactive | – | inactive | – | inactive | inactive | – | inactive | – | – | inactive | inactive | inactive | – | –
12 | C/C(=N\NC(=O)Nc1cc(F)cc(F)c1)c1ncccc1C(=O)O | inactive | – | inactive | – | inactive | inactive | inactive | – | – | inactive | inactive | inactive | inactive | – | –
13 | CCOC(=O)c1ccccc1N | inactive | – | inactive | – | inactive | inactive | inactive | inactive | – | inactive | inactive | inactive | inactive | – | –
14 | C=CC(=O)OCC(CC)(COC(=O)C=C)COC(=O)C=C | inactive | 26.6 µM (active) | inactive | – | inactive | inactive | inactive | inactive | – | – | – | inactive | inactive | 8.23 µM (active) | –
15 | CC(C)Nc1ccc(Nc2ccccc2)cc1 | inactive | – | inactive | – | inactive | – | – | inactive | – | inactive | inactive | inactive | inactive | – | –
16 | Nc1ccc2ccccc2c1 | inactive | – | inactive | – | inactive | inactive | – | – | – | – | inactive | inactive | inactive | – | –
17 | O=C(O)C(F)(F)OC(F)(F)C(F)(F)OC(F)(F)C(=O)O | inactive | – | inactive | – | inactive | – | inactive | – | – | inactive | inactive | inactive | inactive | – | –
18 | FC(F)(F)c1ccc(Cl)cc1 | inactive | – | inactive | – | inactive | inactive | – | – | – | inactive | inactive | inactive | inactive | – | –
19 | Cc1ccc([N+](=O)[O-])cc1C | inactive | – | inactive | – | inactive | – | inactive | inactive | – | inactive | inactive | inactive | inactive | – | –
20 | Nc1ccc(Sc2ccc(N)cc2)cc1 | inactive | – | inactive | 14.4 µM (active) | inactive | – | – | inactive | – | inactive | inactive | – | inactive | – | –
21 | O=c1ssc(Cl)c1Cl | inactive | 60.3 µM (active) | inactive | – | – | – | inactive | inactive | 59.1 µM (active) | – | – | inactive | – | 58.3 µM (active) | 52.1 µM (active)
22 | CCCCc1ccccc1 | inactive | – | inactive | – | inactive | inactive | – | inactive | – | inactive | inactive | inactive | inactive | – | –
23 | CCCCCCCc1ccc(O)cc1 | inactive | – | inactive | 3.89 µM (active) [middle of 4 runs] | inactive | – | inactive | – | – | – | inactive | – | inactive | – | –
24 | C=C(C)C(=O)OCC1CO1 (configuration not stated) | inactive | – | inactive | – | inactive | – | inactive | – | – | inactive | inactive | inactive | inactive | – | –
25 | O=C(O)C=CC(F)(C(F)(F)F)C(F)(F)F | inactive | – | inactive | – | inactive | – | – | inactive | – | inactive | inactive | inactive | inactive | – | –
26 | CN(C)C(=O)Cl | inactive | – | inactive | – | inactive | – | inactive | – | – | – | inactive | inactive | inactive | – | –
27 | Cc1cccc(N)c1 | inactive | – | – | – | inactive | inactive | inactive | inactive | – | – | inactive | inactive | inactive | – | –
28 | COP(=O)(O)OC | inactive | – | inactive | – | inactive | – | – | inactive | – | inactive | inactive | inactive | inactive | – | –
